Results on 40 molecules are retold here after PubChem BioAssay (NCATS).

Structures are written as SMILES. Results filed as inconclusive are left out. Where a call stands in place of a potency, no number is given. The source made the active and inactive calls. The call rests on the fitted dose curve; in most records, active means well fitted curve in the direction sought with a large enough effect; inconclusive means small, poorly fitted or top-dose-only effect, or another doubt; inactive means no such curve, though single readings can be large or run the other way.

This test deals with Glucagon-like peptide 1 receptor (Homo sapiens) (UniProt P43220). The experiment in a line: qHTS of GLP-1 Receptor Agonists: LOPAC Validation (AID 624148).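 Further: luminescence from a luciferase reporter switched on by cAMP; higher luminescence signal means agonism.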 As to conditions: GLP-1R agonist cell assay; series mostly up to 46.1 µM. The source says: The overall goal of this project was to develop a novel assay for discovering small molecule ligands for class B1 G protein-coupled receptors (GPCRs). Very few agonists (or inverse agonists) with generally weak activity for this entire group of physiologically important receptors are known to date. To establish proof-of-principle that this critical bottleneck can be overcome with a suitable screening approach, our studies focused on the class B1 receptor for glucagon-like peptide-1 (GLP-1R), a potential therapeutic target for diabetes and neurodegenerative disease.
Sequence of Glucagon-like peptide 1 receptor (Homo sapiens) (P43220 whole entry, looked up): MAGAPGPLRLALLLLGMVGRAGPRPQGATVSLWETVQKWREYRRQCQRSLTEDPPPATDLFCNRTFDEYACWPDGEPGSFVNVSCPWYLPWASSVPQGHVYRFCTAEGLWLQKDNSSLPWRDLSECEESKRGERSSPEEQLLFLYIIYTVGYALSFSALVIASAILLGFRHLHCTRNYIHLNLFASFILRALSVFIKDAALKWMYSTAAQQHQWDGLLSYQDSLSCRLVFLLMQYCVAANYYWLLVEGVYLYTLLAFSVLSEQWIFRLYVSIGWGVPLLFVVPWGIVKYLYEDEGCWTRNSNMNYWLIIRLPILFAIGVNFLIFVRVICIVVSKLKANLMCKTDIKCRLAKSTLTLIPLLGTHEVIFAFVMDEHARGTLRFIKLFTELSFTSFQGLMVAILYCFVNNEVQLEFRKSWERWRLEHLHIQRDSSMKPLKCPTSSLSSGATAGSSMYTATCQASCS
The assay was developed in a "mix and measure" format using a cell-based functional readout. Toward this goal, stably transfected HEK293 cell clones were established that co-express (i) a cAMP-responsive luciferase reporter gene, and (ii) GLP-1Rs that upon ligand interaction either stimulate (agonists) or inhibit (inverse agonists) luciferase activity. In different cell lines to be used for screening, expressed GLP-1Rs are specifically optimized for high sensitivity detection of either weak agonists (hypersensitive receptor) or inverse agonists (constitutively active receptor mutant). In addition, control cell lines were developed that express either the cAMP-responsive reporter gene without recombinant GLP-1Rs (enabling initial exclusion of GLP-1R independent effects of candidate probes), or the reporter gene together with wild type GLP-1Rs (for confirmation of probe activity at this receptor), or the reporter gene in combination with the constitutively active orphan receptor GPR119 (enabling initial exclusion of GLP-1R independent inhibitory effects of candidate inverse agonists).
To that end, this assay was optimized for 1536-well format and screened against the MLSMR.
NIH Molecular Libraries Probe Production Network [MLPCN]
NIH Chemical Genomics Center [NCGC]
PI Name: Martin Beinborn, Tufts Medical Center
In a white solid 1536-well plate, 6 uL of cells are dispensed in DMEM without phenol red, 10% Nu serum, and 1% pen-strep medium. The plates are then incubated for 12 hours at 37 deg C at 5% CO2 before 23 nL of compounds are added. After a 4-6 hr incubation at37 deg C and 5% CO2, 3 uL of detection reagent are added and after a 12 min incubation at RT, a luminescent read is obtained on the ViewLux.
`O=C(O)C1=CCCNC1`: the Potency entry was “inactive”.

On to `O=C1OC(=O)C2C3CCC(O3)C12` (stereo not given), for which the Potency entry was “inactive”.

Consider `CN(C)C(=O)/N=N/C(=O)N(C)C`, for which the Potency result is “inactive”.

Take `C=CC[C@H](N)C(=O)O`: the Potency result was “inactive”.

Turning to `CCCCCCCCCCCCCCSCC(=O)O`, the Potency entry was “inactive”.

On to `Cn1cc(C(=O)OCC2CCN(CCNS(C)(=O)=O)CC2)c2ccccc21`, for which the Potency entry was “inactive”.

Regarding `CC(N)(Cc1ccc(O)cc1)C(=O)O` (stereo not given), the Potency result was “inactive”.

For the molecule `Nc1ncnc2c1c(-c1ccc(Oc3ccccc3)cc1)cn2C1CCCC1`, the Potency entry was “inactive”.

Consider `Cc1cccc(C)c1OCC(N)C(C)C` (stereo not given), for which the Potency result is “inactive”.

In the case of `OCC1NCC(O)C(O)C1O` (stereo not given), the Potency result is “inactive”.

In the case of `NC(=O)CC[C@H](N)C(=O)O`, the Potency result was “inactive”.

With `COc1ccc(-c2cc3ncc(C)n3c(Nc3ncccc3C(N)=O)n2)cc1OC`, the Potency entry is “inactive”.

On to `Cn1c(=O)[nH]c2ncn(C)c2c1=O`, for which the Potency entry is “inactive”.

With `Cc1cc(Cn2cnc3c2C[C@@H](C(=O)O)N(C(=O)C(c2ccccc2)c2ccccc2)C3)ccc1N`, the Potency entry was “inactive”.

In the case of `N[C@@H](Cc1c[nH]c2ccccc12)C(=O)O`, the Potency entry is “inactive”.

Take `CCCN(CCc1ccccc1)C1CCc2c(O)cccc2C1` (stereo not given): the Potency result was “inactive”.

`O=C(O)C1CCCNC1` (stereo not given): the Potency result is “inactive”.

`CCCCCC(O)CCCC(=O)O` (stereo not given): the Potency entry was “inactive”.

In the case of `C[C@H]1CC2C3CCC4=CC(=O)C=C[C@]4(C)[C@@]3(Cl)[C@@H](O)C[C@]2(C)[C@@]1(O)C(=O)CO` (stereo not given in full), the Potency result is “inactive”.

Turning to `NC(C(=O)N[C@@H]1C(=O)N2C(C(=O)O)=C(Cl)CS[C@H]12)c1ccccc1` (stereo not given in full), the Potency result is “inactive”.

`NC/C=C\C(=O)O`: the Potency entry is “inactive”.

On to `CC(C)(C)c1ccc(/C=C/C(=O)Nc2ccc3c(c2)OCCO3)cc1`, for which the Potency entry is “inactive”.

For the molecule `CN1CC(O)C(O)C(O)C1CO` (stereo not given), the Potency result is “inactive”.

For the molecule `COc1cccc(OC)c1OCCNCC1CSc2ccccc2O1` (stereo not given), the Potency result was “inactive”.

As to `c1ccc2c(c1)CCC[C@H]2Nc1nc2ccccc2[nH]1`, the Potency entry was “inactive”.

In the case of `Oc1cc2c(cc1O)C(c1ccccc1)CNCC2` (stereo not given), the Potency result is “inactive”.

Regarding `CC(N)=NCCCC[C@@H](N)C(=O)O`, the Potency entry was “inactive”.

As to `CSC(=N)N`, the Potency result was “inactive”.

Regarding `COC(=O)C1=C(C)NC(C)=C([N+](=O)[O-])C1c1ccccc1C(F)(F)F` (stereo not given), the Potency result is “inactive”.

`Nc1ccc(-c2ccc3ccccc3n2)cc1`: the Potency entry was “inactive”.

In the case of `N#Cc1cc2nc(O)c(O)nc2cc1[N+](=O)[O-]`, the Potency entry was “inactive”.

For `O=C(O)/C=C/c1ccc(O)c(O)c1`, the Potency result is “inactive”.

As to `CC(C)NCC(O)COc1ccc(CC(N)=O)cc1` (stereo not given), the Potency entry is “inactive”.

Take `O=c1[nH]ccc2c(O)cccc12`: the Potency entry was “inactive”.

Turning to `CC[C@@H]1Cc2cc(O)ccc2C2=C1c1ccc(O)cc1C[C@H]2CC`, the Potency result was “inactive”.

On to `CNCCc1cnc(CCC(c2ccccc2)c2ccccc2)[nH]1`, for which the Potency entry was “inactive”.

Consider `CC(C)NC[C@H](O)COc1cccc2ccccc12`, for which the Potency entry is “inactive”.

As to `Cn1c(=O)c2[nH]c(C3CCCC3)nc2n(C)c1=O`, the Potency entry was “inactive”.

As to `O=C(O)C1CCNCC1`, the Potency result was “inactive”.

With `N=S(=O)(O)Cc1noc2ccccc12`, the Potency entry is “inactive”.
